Assay outcomes deposited in PubChem by National Center for Advancing Translational Sciences (NCATS).
TGFb inhibitor: inhibitors of TGF-b signaling; AID 588855; actives 1.2% (n = 410,000); Potency, µM (titrated, usually from 46.1 µM), for inactives: at the highest dose activity, negative = inhibition, actives largely listed as inhibitors; HepG2 CAGA-GFP TGF-b/SMAD3 reporter, GFP fluorescence, 18 h; TGF-beta stimulated, 500 pg/mL final; also: potency is read from the fitted curve at half-maximal effect; % is scaled to controls: 0 for no effect and ±100 for the full control effect; nearly all actives have a fitted effect of over 65% in size
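GFP signal (ex488/em500-530) from TGF-beta-stimulated HEPG2 CAGA-GFP cells, 500 pg/mL final, 18 h at 37 degrees C in DMEM plus 1% FBS, normalized to unstimulated and DMSO-stimulated controls.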
DT40 TDP1 no CPT: qHTS for Inhibitors of human tyrosyl-DNA phosphodiesterase 1 (TDP1): qHTS in cells in absence of CPT | Potency, µM (top dose mostly 46.2 µM), for the others: at the top dose activity change, negative = growth inhibition, actives largely listed as inhibitors | AID 686978, 2013 | DT40 Tdp1-/- hTDP1 cells, no CPT, ATP luminescence, 48 h | actives 15% (n = 420,000); also: potency is read from the fitted curve at half-maximal effect; % is scaled to controls: 0 for no effect and ±100 for the full control effect; nearly all actives have a fitted effect of over 55% in size
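Chicken DT40 Tdp1-/- cells complemented with human TDP1, screened without camptothecin (DMSO vehicle only), 400 cells/well. Compounds pin-transferred, cells incubated at 37 °C for at least 48 hr. Growth read as ATP-dependent luminescence (CellTiter-Glo, 30 min at RT).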
IL-1B inflam inh: inhibitors of inflammasome signaling (IL-1 beta secretion) | THP-1 LPS/ATP IL-1B secretion, AlphaLISA, 16 h; hits give low values | activity change, % at 57.5 µM | actives 4.7% (n = 360,000); in the data active = activity change below about -50%; inconclusive = mostly about -30% to -49%; also: % is scaled to controls: 0 for no effect and ±100 for the full control effect
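THP-1 cells pretreated 1 hr with compounds (up to 57.5 uM final), then stimulated with LPS (250 ng/mL final) plus ATP (1.25 mM final); secreted IL-1B measured by AlphaLISA after 16 hr, decreased signal indicating inhibition.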
HepG2 viability: counter-screen for TGF-b inhibitors: cytotoxicity in HepG2 cells | Potency, µM (series often up to 46.1 µM), for inactives: at the highest dose activity change, negative = cytotoxicity, usual class: cytotoxic | actives 0.76% (n = 410,000) | HepG2 CAGA-GFP viability, ATP luminescence, 18 h | AID 588856; also: potency is read from the fitted curve at half-maximal effect
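HepG2 CAGA-GFP cells (1000/well, DMEM with 1% FBS) received compound, then TGF-beta at 500 pg/mL final, and were incubated 18 hours at 37 degrees C. Viability was read by CellTiter-Glo luminescence. Media-only wells were set as complete cell-killing and DMSO as no toxicity.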
TDP1 block: blocks human tyrosyl-DNA phosphodiesterase 1 | actives 0.28% (n = 350,000) | Potency, µM (doses to about 130 µM), for inactives: at the highest dose activity change, negative = inhibition, actives largely listed as inhibitors | recombinant TDP1, AlphaScreen DNA substrate cleavage | Q9NUW8; also: potency is read from the fitted curve at half-maximal effect; % is scaled to controls: 0 for no effect and ±100 for the full control effect; nearly all actives have a fitted effect of over 40% in size
Target sequence (Q9NUW8 whole entry, looked up): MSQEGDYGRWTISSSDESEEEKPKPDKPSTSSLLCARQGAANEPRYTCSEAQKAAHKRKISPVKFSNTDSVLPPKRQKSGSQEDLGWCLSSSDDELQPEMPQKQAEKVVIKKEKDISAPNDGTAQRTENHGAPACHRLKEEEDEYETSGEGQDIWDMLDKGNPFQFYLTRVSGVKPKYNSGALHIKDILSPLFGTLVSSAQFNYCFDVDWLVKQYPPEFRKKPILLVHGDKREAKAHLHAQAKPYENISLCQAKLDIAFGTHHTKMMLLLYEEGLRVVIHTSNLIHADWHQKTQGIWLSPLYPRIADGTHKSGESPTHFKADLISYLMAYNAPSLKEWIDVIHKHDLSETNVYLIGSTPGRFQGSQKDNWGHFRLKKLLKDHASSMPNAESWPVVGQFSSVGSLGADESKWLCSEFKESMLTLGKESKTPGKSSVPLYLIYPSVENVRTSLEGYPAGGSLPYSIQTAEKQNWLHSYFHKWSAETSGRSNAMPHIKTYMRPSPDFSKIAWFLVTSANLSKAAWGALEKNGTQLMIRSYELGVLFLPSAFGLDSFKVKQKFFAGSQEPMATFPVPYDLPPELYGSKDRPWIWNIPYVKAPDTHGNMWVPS
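E. coli-derived human Tdp1, 1 nM final. Cpd preinc 15 min RT; substrate 15 nM final, 5 min RT; AS bead mix 10 ug/ml final, 10 min RT. Signal loss = tyrosine-FITC cleavage. No-enzyme wells = max signal.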
DT40 TDP1 CPT: growth inhibition of DT40 Tdp1-/-;hTDP1 cells with camptothecin (screen for TDP1 inhibitors); Potency, µM (titrated, usually from 46.2 µM), without a hit: at the highest dose activity change, negative = growth inhibition, most hits filed as inhibitors; actives 12% (n = 420,000); AID 686979; chicken DT40 Tdp1-/-;hTDP1 cells + 20 nM CPT, ATP luminescence, 48 h; also: potency is read from the fitted curve at half-maximal effect; % is scaled to controls: 0 for no effect and ±100 for the full control effect; nearly all actives have a fitted effect of over 55% in size
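Chicken DT40 Tdp1-/- cells complemented with human TDP1, 400 cells/well, exposed to compounds plus 20 nM camptothecin for at least 48 h at 37 C; viability read as ATP content by CellTiter-Glo luminescence.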
An asterisk follows results filed as active; [ ] = another dose, or the depositor's remark. Compounds with a hit are over-represented: about 19% of the library has one in this group of screens. Unless noted, calls follow the shape of the dose curve; as a rule, active = well fitted curve in the direction sought with a large enough effect; inconclusive = small, poorly fitted or top-dose-only effect, or another doubt; inactive = no such curve, though single readings can be large; an effect the other way counts as inactive or inconclusive.

For O=C(C1CCCN(c2ncnc3c2nc2n3CCCCC2)C1)N1CCN(c2ccc(F)cc2)CC1 (centres undefined) the results were TGFb inhibitor inconclusive, DT40 TDP1 no CPT inconclusive, IL-1B inflam inh -4, HepG2 viability -19%, TDP1 block 7% and DT40 TDP1 CPT inconclusive.
Screening Cc1ccc(Cl)cc1N1CCN(C(=O)CCNS(=O)(=O)c2ccc3c(c2)CCN3C(=O)C2CC2)CC1 returned TGFb inhibitor -14%, DT40 TDP1 no CPT 23µM*, HepG2 viability -17%, TDP1 block 5% and DT40 TDP1 CPT 8.2µM*.
`O=C(CN(c1cccc(Br)c1)S(=O)(=O)c1ccccc1)N1CCc2ccccc2C1` gave TGFb inhibitor -7%, DT40 TDP1 no CPT 15µM*, HepG2 viability -7%, TDP1 block -7%[12.3 µM] and DT40 TDP1 CPT 15µM*.
Screening O=C(NC1(O)C(=O)c2ccccc2C1=O)c1c(Cl)cccc1Cl returned TGFb inhibitor 18%, DT40 TDP1 no CPT 26µM*, IL-1B inflam inh 7, HepG2 viability -5%, TDP1 block -2% and DT40 TDP1 CPT inconclusive.
`O=c1cc(N=Nc2ccc(Cl)cc2)[nH]c(=O)[nH]1` gave TGFb inhibitor 2%, DT40 TDP1 no CPT 0.92µM*, IL-1B inflam inh -99*, HepG2 viability -48%, TDP1 block 5% and DT40 TDP1 CPT 0.52µM*.
O=C(CCC(=O)Nc1ccc(Cl)cc1Cl)N/N=C/c1ccc([N+](=O)[O-])o1 was read as TGFb inhibitor 11µM*, DT40 TDP1 no CPT 2.9µM*, IL-1B inflam inh -77*, HepG2 viability 16µM*, TDP1 block -3% and DT40 TDP1 CPT 2.6µM*.
CC(C)c1ccc(C2N3CC4(C)CN2CC(c2ccccc2)(C3)C4=O)cc1 (centres undefined) was read as TGFb inhibitor 1%, DT40 TDP1 no CPT 18µM*, HepG2 viability -4%, TDP1 block 0% and DT40 TDP1 CPT inconclusive.
For COc1ccc(OC)c(NC(=O)Cn2cnc3sc(C)c(S(=O)(=O)N4CCN(c5ccccc5OC)CC4)c3c2=O)c1 the results were TGFb inhibitor -4%, DT40 TDP1 no CPT inconclusive, HepG2 viability -17%, TDP1 block 6% and DT40 TDP1 CPT 21µM*.
For CCn1c(=N)c(C(=O)NC)cc2c(=O)n3cccc(C)c3nc21 the results were TGFb inhibitor inconclusive, DT40 TDP1 no CPT 16µM*, IL-1B inflam inh -21, HepG2 viability -22%, TDP1 block 4% and DT40 TDP1 CPT inconclusive.
COc1ncc2nc(-c3ccc(F)cc3)c(=O)n(CCC#N)c2n1 was read as DT40 TDP1 no CPT -13% and DT40 TDP1 CPT 0%.
Screening CCNC(=S)N1CCc2cc(OC)c(OC)cc2C1COc1ccccc1OC (centres undefined) returned TGFb inhibitor 8%, DT40 TDP1 no CPT -8%, IL-1B inflam inh -19, HepG2 viability 2%, TDP1 block 7% and DT40 TDP1 CPT -14%.
CCCCSc1nc(N)nc2c1ncn2C1OC(CO)C(O)C1O (centres undefined) was read as TGFb inhibitor 27%, DT40 TDP1 no CPT -28%, IL-1B inflam inh 12, HepG2 viability -13% and DT40 TDP1 CPT inconclusive.
COc1ncc2ncc(=O)n(CCC#N)c2n1 was read as DT40 TDP1 no CPT -9% and DT40 TDP1 CPT -7%.
`Cc1ccnc(NC(=O)c2ccc(S(=O)(=O)NCc3ccco3)cc2)c1` gave TGFb inhibitor 8%, DT40 TDP1 no CPT inconclusive, IL-1B inflam inh -1, HepG2 viability 0%, TDP1 block -12%[0.505 µM] and DT40 TDP1 CPT 21µM*.
`CCOC(=O)C1(Cc2ccc(OC)cc2)CCN(C(=O)c2cncs2)CC1` gave TGFb inhibitor -4%, DT40 TDP1 no CPT inconclusive, IL-1B inflam inh 0, HepG2 viability 6% and DT40 TDP1 CPT -13%.
Screening O=C(Nc1ccc(Cl)cc1)c1cc(Br)ccc1OCC(=O)N1CCOCC1 returned TGFb inhibitor -22%, DT40 TDP1 no CPT inconclusive, IL-1B inflam inh -92*, HepG2 viability -30%, TDP1 block -2% and DT40 TDP1 CPT inconclusive.
`Cc1ccc(Cn2ccsc2=NC(=O)COC(=O)c2ccc(NC(=O)CC#N)cc2)cc1` gave TGFb inhibitor inconclusive, DT40 TDP1 no CPT 16µM*, IL-1B inflam inh -9, HepG2 viability -21% and DT40 TDP1 CPT inconclusive.
For O=C(NCCc1ccc(F)cc1)c1ccc(NS(=O)(=O)c2ccc3[nH]c(=O)[nH]c3c2)cc1 the results were TGFb inhibitor 2%, DT40 TDP1 no CPT -2%, IL-1B inflam inh -1, HepG2 viability 8%, TDP1 block 0% and DT40 TDP1 CPT 8%.
`Cc1ccc(C)c(NC(=O)c2cnn3ccccc23)c1` gave TGFb inhibitor inconclusive, DT40 TDP1 no CPT 12µM*, IL-1B inflam inh 39, HepG2 viability -2%, TDP1 block -1% and DT40 TDP1 CPT 5.8µM*.
For COc1cccc(-n2cc(C(=O)NC(C)C)c3ccccc3c2=O)c1 the results were TGFb inhibitor -1%, DT40 TDP1 no CPT -2%, IL-1B inflam inh 26, HepG2 viability -4% and DT40 TDP1 CPT 5%.
For COc1ccc(N2CCN(C(=O)CN(c3cccc(OC)c3)S(=O)(=O)c3ccccc3)CC2)cc1 the results were TGFb inhibitor 0%, DT40 TDP1 no CPT 15µM*, IL-1B inflam inh -13, HepG2 viability -3%, TDP1 block 7% and DT40 TDP1 CPT 21µM*.
CN(Cc1c(C(=O)N(C)Cc2ccccc2)nc2ccccn12)CC1Cc2ccccc2O1 (centres undefined) was read as TGFb inhibitor -23%, DT40 TDP1 no CPT 15µM*, IL-1B inflam inh 1, HepG2 viability -37%, TDP1 block 8% and DT40 TDP1 CPT 18µM*.
Cc1cc(O)c(-c2cc(C(=O)NCCc3ccc(S(N)(=O)=O)cc3)[nH]n2)cc1C was read as TGFb inhibitor -15%, DT40 TDP1 no CPT inconclusive, IL-1B inflam inh 21, HepG2 viability -13%, TDP1 block 1% and DT40 TDP1 CPT -3%.
`CCN1C(=O)c2cccc3c(S(=O)(=O)N(C(=O)c4ccncc4)c4ccc(OC)cc4)ccc1c23` gave TGFb inhibitor -27%, DT40 TDP1 no CPT inconclusive, IL-1B inflam inh 56, HepG2 viability -26%, TDP1 block -3% and DT40 TDP1 CPT inconclusive.
